From PubChem BioAssay
Shown are actives, neighbours in structure and some others; about 1.8% of the full set was active somewhere.
Myeloid diff 2: compounds promoting myeloid differentiation; ER-HoxA9 myeloid progenitors, lysozyme-GFP differentiation, flow cytometry; calls only at 10 µM; actives 1% (n = 360,000);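 active means normalized GFP-positive differentiation at or above the plate's own cutoff, the solvent-only control mean plus 3 SD; inconclusive means no clear call, values can overlap the other calls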;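 further: cells exposed to compound for four days before flow analysis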
Granule exo inh: lytic granule exocytosis inhibition | actives 0.66% (n = 360,000) | TALL-104 LAMP-1 surface exposure, flow cytometry; cells stimulated with thapsigargin and PMA | inhibition, % at 10 µM | AID 651702;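 active means inhibition above about 55%, limit read from the data; inconclusive means no clear call, values can overlap the other calls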
ABCB6 inh MLPCN: human ABCB6 transporter inhibition; Q9NP58; K562-ABCB6 porphyrin accumulation, flow cytometry, 1 h; active compounds read low; fluorescence ratio to DMSO, % at 10 µM; actives 0.19% (n = 360,000); AID 602162;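 active means fluorescence ratio to DMSO below 75%, the collection mean minus 3 SD; inconclusive means too few cells collected in the well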;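 further: signal is porphyrin accumulated inside mitochondria; 100% equals median channel fluorescence of DMSO control wells; lower ratio means ABCB6 inhibition with less porphyrin fluorescence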
Myeloid diff: myeloid differentiation induction; shares compounds with Myeloid diff 2; ER-HoxA9 myeloid progenitors, GFP/Mac1 double-positive flow; calls only; actives 2% (n = 2,300); AID 651706;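 active means share of green or green-and-red cells above 9 and 9% in run 1 or 4 and 3% in run 2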
GFP autofluor: flagged as fluorescent in myeloid differentiation counter-screen; shares compounds with Myeloid diff 2; ER-HoxA9 myeloid progenitors, no estrogen, GFP autofluorescence flow cytometry; vehicle wells 0%, positive control 100%; fluorescence response, % (no concentration beside the values); actives 7.4% (n = 2,300); AID 651707;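 active means over 5% cells positive for green fluorescent reporter, or over 2% positive for both it and APC stain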;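 further: range taken on the double positive population between DMSO and positive control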
Exocytosis CP01: blocks lytic granule exocytosis | shares compounds with Granule exo inh | TALL-104 cells, LAMP-1 externalization, flow cytometry; stimulated with PMA plus thapsigargin | inhibition, % at 10 µM | actives 11% (n = 1,500) | AID 651954; in the data active means inhibition above about 60%;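 further: 0% = stimulated vehicle wells and 100% = unstimulated wells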
Numbers without * were called inactive; i = inactive; ? = inconclusive; · = no result shown; + = active, no number.

SMILES	Myeloid diff 2	Granule exo inh	ABCB6 inh MLPCN	others
Cc1cc(OC(C)C(=O)NCc2ccncc2)c2c3c(c(=O)oc2c1)CCCC3 (stereo unspecified)	i	19	98
COC(=O)C1=C(c2cccc(C#N)c2)C[C@@H]2CC[C@H]1N2C(=O)NCCOc1ccc(OC)cc1	i	-5	99
CC(C)CNC(=O)c1c(N)n(Cc2ccco2)c2nc3ccccc3nc12	i	10	109
CN(C)C(=O)Oc1noc2cc(Cl)ccc12	i	-5	99
COC(=O)C1=C(c2cccc(C#N)c2)C[C@@H]2CC[C@H]1N2C(=O)NC(C)C	i	13	85
COc1cc(C(=O)OC2C[C@H]3CC[C@@H](C2)N3)ccc1O (stereo partly specified)	i	1	114
CCOC(=O)c1c(C)n(CC(O)CN2CCOCC2)c2cc(Br)c(OC)cc12 (stereo unspecified)	i	1	95
Cc1cc(N2CCCCC2)ccc1C=C1C(=O)N(C)C(=S)N(C)C1=O	i	-5	104
CCCN(CCC)C1Cc2cc(OC)c(OC)cc2C1	i	-2	95
Cc1ccc(OCC(=O)N2CCN(C3CCC(c4ccccc4)CC3)CC2)cc1 (stereo unspecified)	i	95*	106	Exocytosis CP01=-2
CCOC(=O)[C@]12Cc3cc(C)ccc3[C@H]1N(Cc1ccccc1)C(=O)c1cc(OC)ccc12	i	12	98
CC12CC(=O)C3C(CCC4CC=CCC43C)C1CCC2=O (stereo unspecified)	i	-4	89
COC(=O)C1=C(c2ccc(OCc3ccccc3)cc2)C[C@@H]2CC[C@H]1N2C(=O)NCc1cccc(OC)c1	i	-2	98
CSc1ccc(NC(=O)C2(C)CCN2C(=O)C2(c3ccccc3)CC2)cc1 (stereo unspecified)	i	-4	97
COC1C(O)C(C)OC(OC2CCC3(C)C(CCC4C3C(O)CC3(C)C(C5=CC(=O)OC5)CCC43O)C2)C1O (stereo unspecified)	·	-4	104
O=c1[nH]oc2c1CCNC2	i	-2	98
COC(=O)C1=C(c2cc3ccccc3o2)C[C@@H]2CC[C@H]1N2C(=O)NC(C)C	i	-5	100
Cc1c(C=C2C(=O)NC(=O)NC2=O)c(=O)n(-c2ccccc2)n1C	i	0	97
CCOC(=O)[C@]12Cc3ccc(C)cc3[C@H]1N(C1CCCCC1)C(=O)c1ccccc12	?	39	98
CCOC(=O)C1=C(N)Oc2c(c(=O)oc3ccccc23)C12C(=O)N(C)c1ccccc12 (stereo unspecified)	i	-3	97
Cn1c(=O)n(CC(=O)N2CCC3(CC2)OCCO3)c(=O)c2ccccc21	+	7	95	Myeloid diff=i;GFP autofluor=0
COC(=O)C1=C(c2ccc(OC)c(OC)c2)C[C@@H]2CC[C@H]1N2C(=O)NCc1cccc2ccccc12	i	-1	95
CCOC(=O)[C@]12Cc3cc(C)ccc3[C@H]1N(C1CCCCC1)C(=O)c1ccccc12	?	60*	95	Exocytosis CP01=9
CCOC(=O)C1(CCOc2ccccc2)CCN(Cc2ccccc2OC)CC1	i	34	99
COC(=O)C1=C(c2cccc(C#N)c2)C[C@@H]2CC[C@H]1N2C(=O)NCCCOC(C)C	i	20	93
SMILES	Myeloid diff 2	Granule exo inh	ABCB6 inh MLPCN	others
C[C@H](NC(=O)N1C[C@H]2C[C@@H](C1)c1cccc(=O)n1C2)C(=O)Nc1ccccc1F	i	-6	101
CN1/C(=C\C=C2C(=O)NC(=O)NC2=O)C(C)(C)c2ccccc21	+	0	104
O=C(O)Cn1cc(/C=C2\C(=O)NC(=O)N(c3ccc(Cl)cc3)C2=O)c2ccccc21	i	4	108
C[C@]12CCC(=O)C=C1C=CC1C2CC[C@]2(C)C(=O)CCC12 (stereo partly specified)	i	-2	101
O=C(CCc1ccccc1)N1C[C@H]2C[C@@H](C1)c1cccc(=O)n1C2	i	1	99
CCOC(=O)[C@]12Cc3cc(OC)ccc3[C@H]1N(CC(=O)OC)C(=O)c1cc(OC)ccc12	i	-4	99
COc1ccc2c(c1OC)CN1CCc3cc4c(cc3C1C2)OCO4 (stereo unspecified)	i	38	110	Myeloid diff=i;GFP autofluor=0
CCOC(=O)C1(CCOc2ccccc2)CCN(Cc2cccc(O)c2)CC1	i	90*	100
CCOC(=O)[C@]12Cc3ccc(C)cc3[C@H]1N(C1CCCCC1)C(=O)c1cc(OC)ccc12	?	84*	95	Exocytosis CP01=23
CCOC(=O)[C@]12Cc3c(cc(OC)c(OC)c3OC)[C@H]1N(C1CCCCC1)C(=O)c1ccccc12	·	63*	91	Exocytosis CP01=6
CCN(CC)S(=O)(=O)c1ccc(C)c(NCC(=O)Nc2ccc(C#N)c(Cl)c2)c1	+	-2	104	Myeloid diff=i;GFP autofluor=0
CCCNC(=O)N1[C@H]2CC[C@@H]1C(C(=O)OC)=C(c1cccc(C#N)c1)C2	i	-2	97
CC(C)OP(=O)(OC(C)C)C(NCc1ccccc1)c1ccccc1 (stereo unspecified)	i	-2	90
COc1ccc(NC(=O)c2cn(CCC#N)nc2-c2cccc([N+](=O)[O-])c2)cc1	i	2	101
CC(C)CNC(=O)c1c(N)n(Cc2ccc3c(c2)OCO3)c2nc3ccccc3nc12	i	56*	102	Exocytosis CP01=81*
CCOC(=O)[C@]12Cc3ccccc3[C@H]1N(C(C)C)C(=O)c1ccccc12	i	-13	101
CCCCn1c(O)c(/C=N/N2CCOCC2)c(=O)[nH]c1=S	i	-10	106
O=C(NCCO)c1nsnc1NCCCl	i	-2	100
COc1ccc(Cc2c(O)[nH]c(=S)[nH]c2=O)cc1	i	-5	92
OCC1(CO)COC(c2cccnc2)N1 (stereo unspecified)	i	26	101
O=C(/C=C/c1c[nH]c2ccccc12)c1c(O)n(CCc2ccccc2)c(=O)[nH]c1=O	+	13	377
C=CCN1C(=O)C2(C(C(=O)OCC)=C(N)Oc3ccccc32)c2c1c1ccccc1oc2=O (stereo unspecified)	i	15	91	Myeloid diff=i;GFP autofluor=0
Cn1cc(C(=O)OCC(=O)NC2(C#N)CCCCC2)c2ccccc21	i	-7	97
Cc1[nH]c2ccccc2c1C(=O)CN1CC=C(c2ccccc2)CC1	i	-1	109
NC(N)=N/N=C/c1ccc(N2CCOCC2)cc1	+	-1	97
CCOC(=O)[C@]12Cc3cc(Cl)ccc3[C@H]1N(C1CCCCC1)C(=O)c1cc(OC)ccc12	i	100*	101	Exocytosis CP01=92*
Cc1nc(N2CCN(Cc3ccc4c(c3)OCO4)CC2)[nH]c(=O)c1C	i	0	95
CCOC(=O)[C@]12Cc3cc(Cl)ccc3[C@H]1N(Cc1ccccc1)C(=O)c1ccccc12	i	87*	95	Exocytosis CP01=-3
